# About 79,000 compounds went through this panel and 15% of them were active in at least one assay; those are over-represented in the sample as a whole. A number with no mark means an inactive call. Calls of active or inactive are those of the source. No stated cut-off is given here; in the data, active means growth inhibition above about 70%; inactive means the rest.
# Experiments:
# [1] = NCI Yeast Anticancer Drug Screen. Data for the rad50 strain (AID 155);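 further: 0% = growth of vehicle-only cultures of the same strain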; details: S. cerevisiae rad50 strain growth inhibition, hits give high values
# Outline: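 Yeast carrying a defined DNA repair defect were exposed to test compounds, and growth was compared with vehicle-treated controls to give percent inhibition.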
# [2] = NCI Yeast Anticancer Drug Screen. Data for the mec2-1 strain (AID 157); details: S. cerevisiae mec2-1 strain, hits give high values
# Outline: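 Cells of the genetically defined mec2-1 yeast strain are incubated with test compound. Inhibition of growth is calculated against vehicle-treated controls.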
# [3] = NCI Yeast Anticancer Drug Screen. Data for the sgs1 mgt1 strain (AID 161);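 further: 0% = growth of cultures given vehicle only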; details: S. cerevisiae sgs1 mgt1 strain, hits give high values
# Outline: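 Inhibition of yeast growth, normalised to vehicle-treated controls, is reported for a strain bearing genetic alterations in DNA damage repair.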
# [4] = NCI Yeast Anticancer Drug Screen. Data for the cln2 rad14 strain (AID 165);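 further: 0% = growth equal to vehicle treated cultures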; details: S. cerevisiae cln2 rad14 strain, hits give high values
# Outline: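 The screen exposed genetically defined yeast (cln2 rad14) to test compounds and scored growth inhibition relative to vehicle-treated controls.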
# [5] = NCI Yeast Anticancer Drug Screen. Data for the bub3 strain (AID 167); details: S. cerevisiae bub3 mutant strain, hits give high values
# Outline: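 Compounds were applied to a genetically altered yeast strain carrying a cell-cycle control defect. Growth inhibition was scored against vehicle-treated controls.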
# [6] = NCI Yeast Anticancer Drug Screen. Data for the mlh1 rad18 strain (AID 175); details: S. cerevisiae mlh1 rad18 strain growth inhibition, hits give high values
# Outline: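 Compound-treated yeast growth, normalised to vehicle controls. Strain bears defined DNA repair mutations.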
# [7] = at 5.0 µM (retest, dose inferred, filed as 0.5)
# [8] = at 50.0 µM (retest, dose inferred, filed as 5.0)
Compound,"growth inhibition [1, 7]","growth inhibition [1, 8]",growth inhibition ([1]; at 50.0 µM),"growth inhibition [2, 7]","growth inhibition [2, 8]",growth inhibition ([2]; at 50.0 µM),"growth inhibition [3, 7]","growth inhibition [3, 8]",growth inhibition ([3]; at 50.0 µM),"growth inhibition [4, 7]","growth inhibition [4, 8]",growth inhibition ([4]; at 50.0 µM),"growth inhibition [5, 7]","growth inhibition [5, 8]",growth inhibition ([5]; at 50.0 µM),"growth inhibition [6, 7]","growth inhibition [6, 8]",growth inhibition ([6]; at 50.0 µM)
C[Si](C)c1cccc(Cl)c1,2%,5%,0.25%,0%,4%,0.45%,-1%,-3%,6.9%,8%,6%,13.8%,1%,0%,7.55%,-29%,1%,-0.75%
CCCCSc1nc2c([nH]1)c(=S)n(C)c(=S)n2C,2%,80% (active),63.5%,20%,91% (active),82% (active),12%,67%,55.5%,-5%,85% (active),69.7%,-12%,92% (active),66.3%,-7%,86% (active),81.2% (active)
N#CC1C2CCC3(CC2CCN1C(=O)c1ccccc1)OCCO3 (configuration not stated),-1%,59%,32.5%,-1%,76% (active),72.2% (active),-6%,60%,43%,-7%,78% (active),71.8% (active),12%,82% (active),82.8% (active),-7%,77% (active),60.9%
O=Cc1c(Cn2ccnc2)c2cc([N+](=O)[O-])ccc2n1Cc1ccccc1,5%,49%,62.5%,4%,39%,13.7%,6%,48%,57.2%,-2%,-17%,22.9%,-3%,-1%,3.8%,8%,64%,68.5%
Cc1ccccc1C(=O)C(C)c1ccccc1 (configuration not stated),-19%,-6%,6.35%,-8%,-4%,9.25%,-2%,-7%,12.5%,-35%,-5%,44.4%,-8%,3%,4.5%,-24%,4%,-9.2%
CCOc1ccccc1N=Nc1ccc2oc(=O)c(C(=O)Nc3cccc(C)c3)cc2c1,3%,13%,52.1%,3%,-2%,25.9%,8%,-5%,64.8%,-4%,4%,-76%,-4%,-12%,9.9%,3%,12%,89% (active)
CC1C[C@]2(C)C(=S)Nc3ccccc3[C@@H]2Nc2ccccc21 (some centres not stated),-1%,43%,21.9%,8%,55%,17.9%,23%,74% (active),48.8%,26%,60%,19.8%,24%,82% (active),42.3%,6%,58%,63.3%
CCCCOC(=O)c1ccc(O)c(OC)c1,3%,-13%,-19.8%,-10%,4%,-3.2%,0%,6%,5.25%,-5%,2%,-43.9%,85% (active),96% (active),95.7% (active),0%,3%,-11.2%
Cn1c(=S)c2[nH]c(SC3CCCCC3)nc2n(C)c1=O,46%,68%,94.8% (active),42%,61%,99.5% (active),41%,-20%,99.2% (active),27%,34%,52.5%,52%,63%,98.2% (active),23%,62%,98.8% (active)

# — PubChem BioAssay (NCI)
